# From PubChem BioAssay (NCATS)
# Inconclusive results are not listed. A call without a number means that no potency is given here. Values without a mark were called inactive. The source made the active and inactive calls. Unless noted, the call rests on the fitted dose curve; in most records, active means well fitted curve in the direction sought with a large enough effect; inconclusive means small, poorly fitted or top-dose-only effect, or another doubt; inactive means no such curve, though single readings can be large; an effect the other way counts as inactive or inconclusive.
# What was measured:
# [1] = qHTS for Inhibitors of Plasmodium falciparum (DD2) proliferation (AID 504314);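 further: parasite DNA measured by SYBR Green fluorescence after red cell lysis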
# Outline: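 Quantitative HTS growth inhibition: SYBR Green I binding to parasite DNA after 72 h drug exposure of infected erythrocytes (0.3% parasitemia, 2.5% hematocrit). Signals normalized per plate to inhibitor and vehicle wells.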
# [2] = qHTS for Inhibitors of Plasmodium falciparum (7G8) proliferation (AID 504316); further: nearly all actives have a fitted effect of over 65% in size; further: potency means the concentration at half of the fitted maximal effect
# Outline: (§1)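 Erythrocytes infected with P. falciparum line (0.3% parasitemia, 2.5% hematocrit final) incubated with compounds 72 h at 37 °C, 5% CO2; SYBR Green lysis buffer added, fluorescence read next day. Normalized to 0.29 uM artemisinin and DMSO.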
# [3] = qHTS for Inhibitors of Plasmodium falciparum (HB3) proliferation (AID 504318); further: nearly all actives have a fitted effect of over 60% in size
# Outline: as §1
# [4] = qHTS for Inhibitors of Plasmodium falciparum (CP250) proliferation (AID 504320)
# Outline: as §1
# [5] = biological target: Atrial natriuretic peptide receptor 1 (Homo sapiens) (UniProt P16066); experiment: Natriuretic polypeptide receptor (hNpr1) antagonism - Pilot CMLD screen (AID 1347052; calls by dose curve;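 further: HEK293 cells with hNpr1 stimulated by hNppA peptide at 0.1 nM; cGMP level read as GloSensor luciferase luminescence after agonist stimulation; series mostly up to about 9.2 µM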)
# Sequence of Atrial natriuretic peptide receptor 1 (Homo sapiens) (P16066 whole entry, looked up): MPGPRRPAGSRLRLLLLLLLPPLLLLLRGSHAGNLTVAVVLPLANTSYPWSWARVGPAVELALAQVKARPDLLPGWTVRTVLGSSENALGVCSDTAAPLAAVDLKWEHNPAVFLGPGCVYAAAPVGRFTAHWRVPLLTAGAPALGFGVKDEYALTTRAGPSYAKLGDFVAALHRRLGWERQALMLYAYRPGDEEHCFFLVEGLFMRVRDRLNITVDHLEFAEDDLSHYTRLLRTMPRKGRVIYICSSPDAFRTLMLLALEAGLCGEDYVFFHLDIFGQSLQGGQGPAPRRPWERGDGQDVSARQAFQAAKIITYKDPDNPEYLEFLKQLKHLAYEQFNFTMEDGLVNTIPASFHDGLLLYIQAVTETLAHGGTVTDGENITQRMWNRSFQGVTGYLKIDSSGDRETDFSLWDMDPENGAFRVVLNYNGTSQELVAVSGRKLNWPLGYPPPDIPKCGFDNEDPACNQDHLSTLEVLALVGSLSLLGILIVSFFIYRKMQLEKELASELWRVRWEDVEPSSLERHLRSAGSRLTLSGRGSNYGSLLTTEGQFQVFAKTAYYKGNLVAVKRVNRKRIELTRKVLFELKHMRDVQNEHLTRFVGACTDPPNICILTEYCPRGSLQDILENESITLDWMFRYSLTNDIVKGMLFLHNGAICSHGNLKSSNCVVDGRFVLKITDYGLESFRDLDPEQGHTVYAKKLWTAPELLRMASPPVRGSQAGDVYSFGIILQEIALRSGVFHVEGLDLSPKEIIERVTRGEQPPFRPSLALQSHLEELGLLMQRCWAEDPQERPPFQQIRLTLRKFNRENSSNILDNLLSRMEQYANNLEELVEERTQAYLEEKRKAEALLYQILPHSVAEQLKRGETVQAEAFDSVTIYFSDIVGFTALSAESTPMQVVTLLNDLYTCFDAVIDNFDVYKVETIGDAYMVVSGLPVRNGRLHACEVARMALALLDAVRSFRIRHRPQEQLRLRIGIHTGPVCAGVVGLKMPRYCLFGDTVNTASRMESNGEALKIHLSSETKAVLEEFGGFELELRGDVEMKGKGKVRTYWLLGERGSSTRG
Compound,Potency [1],Potency [2],Potency [3],Potency [4],Potency [5],"activity, negative = inhibition [1]"
COC(=O)C1=C(C(=O)OC)[C@@H]2N(C)c3ccccc3[C@@]23C[C@@H](C(=O)OC)N(C(=O)c2cccs2)C3=N1,inactive,inactive,inactive,inactive,inactive,–
CCCCc1cc2c(cn1)=C(OC(=O)c1cnc3ccccc3n1)C(C)(OC(=O)CC)C(=O)C=2 (stereo not given),–,1.69 µM (active),–,inactive,inactive,2.28% [at 1.12 µM]
Cc1ccc(S(=O)(=O)OC[C@@H]2CN3[C@H](c4ccc(Br)cc4)[C@H](C)CC[C@H]3C(=O)O2)cc1,inactive,inactive,–,inactive,inactive,–
CCO[C@@H]1C[C@@]1(C=C[C@@H](C)[C@H](OC)c1ccccc1Br)C(=O)OC,inactive,inactive,–,inactive,inactive,–
O=C1OC2(CCCCC2)CC2=C1[C@H]1O[C@](c3ccsc3)(Cc3ccccc31)O2,inactive,inactive,inactive,inactive,inactive,–
Cc1cc2c(c(=O)o1)[C@H]1O[C@](c3ccsc3)(Cc3cc(C#N)ccc31)O2,inactive,inactive,inactive,inactive,inactive,–
COc1ccc(C=CN(CCc2ccc(OC)c(OC)c2)C(=O)c2ccccn2)cc1,inactive,–,inactive,inactive,inactive,–
COC(=O)[C@H]1[C@H](C)[C@@]2(O)c3ccccc3N(C)[C@@]1(C)[C@H]2O,inactive,inactive,–,inactive,inactive,–
COC(=O)C1=C(C(=O)OC)[C@@H]2N(C)c3ccccc3[C@@]23C[C@@H](CO)N(C(=O)c2ccc(Br)cc2)C3=N1,inactive,inactive,inactive,inactive,inactive,–
